High-throughput results (PubChem BioAssay)
Hits are enriched below; roughly 0.37% of the tested compounds scored in any of these assays.
Rab2A wt mod – changes GTP binding to wildtype dog Rab2A, up or down | 190,000 compounds, 0.19% hits | GTP binding activity, % at 10 µM | P61105 | GST-Rab2 wt beads, Bodipy-GTP binding, flow cytometry;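 active means GTP binding activity at least 20 points away from 100%, either lowered or raised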;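 further: 0% = beads with excess unlabeled GTP and 100% = no-compound control corrected for plate trend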
Rac1 act GTP bind – modulators of GTP binding to human Rac1 activated mutant | GST-Rac1 activated beads, fluorescent GTP binding, flow cytometry; actives lie on both sides; 100% means binding = to untreated wells | percent activity (GTP binding), % at 10 µM | 190,000 compounds, 0.11% hits;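 active means GTP binding at least 20 percentage points away from the 100% baseline, in either direction, so actives lie on both sides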
HRas wt GTP – modulators of GTP binding to human HRas wildtype. GTP binding activity, % at 10 µM. GST-Ras wt beads, Bodipy-FL-GTP binding, flow cytometry; actives lie on both sides. 190,000 compounds, 0.14% hits. AID 759. P01112;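 active means GTP binding activity at least 20% away from the 100% baseline, either lowered as inhibitor or raised as activator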;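 further: 0% = unlabeled GTP competition control and 100% = no-compound control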
Target sequence (P01112 whole entry, looked up): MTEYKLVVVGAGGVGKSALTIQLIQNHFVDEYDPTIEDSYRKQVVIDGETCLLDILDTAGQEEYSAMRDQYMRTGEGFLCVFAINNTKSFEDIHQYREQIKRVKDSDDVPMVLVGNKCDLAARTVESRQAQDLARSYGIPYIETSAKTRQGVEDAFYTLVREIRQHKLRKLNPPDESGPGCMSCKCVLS
Cdc42 wt GTP – changes GTP binding to wildtype human Cdc42. P60953. percent activity (GTP binding), % at 10 µM. 190,000 compounds, 0.2% hits. GST-Cdc42 beads, Bodipy-GTP binding, flow cytometry; actives lie on both sides;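 active means percent activity GTP binding at least 20 points away from the 100% baseline, either down as inhibitor or up as activator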;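 further: median bead fluorescence of bound Bodipy-FL-GTP at 100 nM; 0% = excess unlabeled GTP control and 100% = no compound control; below 100% means less GTP binding so inhibitor and above means activator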
Target sequence (P60953 whole entry, looked up): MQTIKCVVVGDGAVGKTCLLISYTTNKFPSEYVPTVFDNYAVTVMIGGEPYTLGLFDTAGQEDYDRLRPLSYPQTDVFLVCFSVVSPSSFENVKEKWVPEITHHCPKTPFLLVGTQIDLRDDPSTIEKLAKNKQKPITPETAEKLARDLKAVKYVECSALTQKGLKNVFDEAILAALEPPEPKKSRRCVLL
Rab7 wt modul – dog Rab7 wildtype GTP binding, inhibitors and activators | GST-Rab7 beads, fluorescent GTP binding, flow cytometry; actives lie on both sides; untreated = 100%, excess cold GTP = 0% | GTP binding activity (percent of control), % at 10 µM | 190,000 compounds, 0.055% hits;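 active means fluorescent GTP binding to Rab7 beads changed by at least 20 points from the 100% baseline, either direction, mostly lower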;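 further: median green fluorescence of bound Bodipy-FL-GTP per Rab7 bead population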
Rac1 wt modul – alters GTP binding to wildtype human Rac1; 190,000 compounds, 0.27% hits; GST-Rac1 beads, fluorescent GTP binding, flow cytometry; actives lie on both sides; 0 = cold GTP competed, 100 = untreated; GTP binding activity (% of control), % at 10 µM;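 active means GTP binding activity at least 20 points away from the 100% control level, either lower or higher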
Active calls of the source: *; [ ] = dose if it differs, or a comment.

SMILES | Rab2A wt mod | Rac1 act GTP bind | HRas wt GTP | Cdc42 wt GTP | Rab7 wt modul | Rac1 wt modul
CCCN(CC1CC1)C(=S)Nc1ccc(Oc2ccccc2)cc1 | 99 | 101 | 99 | 79* | 99 | 102
O=c1[nH]c2sc3c(c2c2nncn12)CCCC3 | 77* | 88 | 78* | 79* | 85 | 76*
O=C(O)c1cccnc1SCc1ccccc1Cl | 118 | 121*[activator] | 116 | 122*[activator] | 115 | 131*[activator]
COc1ccc(-c2csc(NC(=O)c3cccs3)c2C(=O)O)cc1OC | 90 | 95 | 92 | 92 | 102 | 91
O=C(COc1ccc(S(=O)(=O)N2CCCC2)cc1)Nc1ccc2c(c1)OCCO2 | 99 | 97 | 100 | 96 | 105 | 102
COC(=O)C1=NN(C(=O)c2cccc(Br)c2)C(O)(c2ccc(Cl)cc2)C1 (configuration not stated) | 82 | 79* | 85 | 78* | 94 | 85
COc1ccc(Cn2c(N)c(C#N)c3nc4ccccc4nc32)cc1 | 97 | 97 | 96 | 99 | 99 | 99
CCc1nnc2c(N(C)C)nc3ccccc3n12 | 85 | 91 | 89 | 92 | 88 | 76*
FC(F)(F)c1cccc(NC(=S)NNC(=S)NCc2ccccc2)c1 | 84 | 80* | 86 | 81 | 86 | 80
CCN1CCN(c2nc3c(c(=O)n(C)c(=O)n3C)n2Cc2cccc3ccccc23)CC1 | 111 | 101 | 108 | 116 | 102 | 120*[activator]
COc1ccc(/C=N/NC(=O)CN(Cc2ccccc2)S(=O)(=O)c2ccc3c(c2)OCCO3)cc1 | 88 | 94 | 91 | 95 | 92 | 89
Cc1ccc(S(=O)(=O)N2CC3(C)CN(S(=O)(=O)c4ccc(C)cc4)CC(C)(C2)C3O)cc1 (configuration not stated) | 100 | 101 | 101 | 126*[activator] | 104 | 108
COc1cc(/C=N/Nc2nc(C)nc3c2cnn3-c2ccccc2)ccc1O | 79* | 85 | 83 | 77* | 95 | 70*
CC(C)Cc1nc2oc3c(Cl)ncnc3c2c2c1CCC2 | 99 | 99 | 101 | 100 | 97 | 101
CCn1c(=O)[nH]c2cc(C(=O)Nc3cc(C)cc(C)c3)ccc2c1=O | 93 | 97 | 95 | 95 | 97 | 99
COC(=O)C1CSC(C(=O)OC)N1C(=O)CN1CCN(c2ccccc2)CC1 (configuration not stated) | 98 | 98 | 100 | 99 | 105 | 99
O=c1[nH]c(N/N=C\c2ccc(F)cc2)nc2ccccc12 | 98 | 95 | 98 | 94 | 100 | 90
O=C1c2ccccc2-n2c1nc1ccccc1c2=O | 82 | 88 | 82 | 81 | 97 | 77*
O=C(O)C1=C[C@H](c2ccc(C(F)(F)F)cc2)C[C@H](OCc2ccc(CO)cc2)O1 | 76* | 76* | 80 | 74* | 90 | 77*
CC(/C=N\NC(=O)CN1CCN(S(=O)(=O)c2ccc(C)cc2)CC1)=C\c1ccccc1 | 100 | 101 | 99 | 98 | 98 | 99
Cc1oc2c(O)c(O)ccc2c(=O)c1-c1cnn(-c2ccccc2)c1 | 101 | 95 | 99 | 100 | 101 | 97
C/C(=N/NC(=O)c1ccoc1C)c1ccc(NC(=O)c2ccncc2)cc1 | 99 | 98 | 98 | 99 | 95 | 104
CCOC(=O)c1c(C)[nH]c(C)c1C(=O)COc1ncnc2cc([N+](=O)[O-])ccc12 | 63* | 81 | 70* | 64* | 74* | 63*
COc1cc(NC(=O)CN2C(=O)NC(C)(c3ccc4ccccc4c3)C2=O)c(C)cc1[N+](=O)[O-] (configuration not stated) | 94 | 95 | 94 | 94 | 88 | 95
COc1ccc(/C=C2\SC(=S)N(CCCC(=O)NNC(=O)c3ccccc3O)C2=O)cc1 | 80 | 87 | 80 | 78* | 92 | 79*
SMILES | Rab2A wt mod | Rac1 act GTP bind | HRas wt GTP | Cdc42 wt GTP | Rab7 wt modul | Rac1 wt modul
CC1C/C(=N/NC(=O)c2cccc(F)c2)c2ccc(O)cc2C1 (configuration not stated) | 100 | 98 | 103 | 101 | 104 | 102
CC(C)NC(=S)N=Nc1c(O)[nH]c2ccc([N+](=O)[O-])cc12 | 68* | 81 | 72* | 68* | 95 | 62*
O=C(Nc1ncc(Cc2cccc(C(F)(F)F)c2)s1)c1ccc(-c2cccc([N+](=O)[O-])c2)o1 | 94 | 92 | 91 | 98 | 96 | 96
CCN(CC)C(=O)Cn1cnc2sc(C(=O)N3CCN(Cc4ccc5c(c4)OCO5)CC3)c(C)c2c1=O | 104 | 96 | 104 | 100 | 108 | 100
N#C/C(=C/c1ccc(O)c([N+](=O)[O-])c1)C(=O)Nc1ccccc1 | 84 | 87 | 86 | 79* | 102 | 77*
CC1(C)OC(=O)C(=Cc2ccc(-c3ccc(S(N)(=O)=O)cc3)o2)C(=O)O1 | 92 | 85 | 88 | 92 | 98 | 88
CN(/N=C/c1cccnc1)C1=NS(=O)(=O)c2ccccc21 | 70* | 83 | 68* | 78* | 84 | 69*
O=C(O)/C=C\C(=O)Nc1cccc(C(=O)Nc2cccc(O)c2)c1 | 83 | 89 | 87 | 85 | 95 | 76*
O=C(O)C1CSC(c2coc3ccccc3c2=O)N1 (configuration not stated) | 92 | 97 | 97 | 96 | 101 | 97
NS(=O)(=O)c1ccc(Nc2nc(-c3ccc(F)cc3)cs2)cc1 | 95 | 96 | 97 | 102 | 100 | 96
Nc1ccc2c(c1)C(=O)C(=O)c1ccccc1-2 | 84 | 84 | 85 | 70* | 92 | 88
OC(CNCCc1ccc(Cl)cc1)COc1ccc2ccccc2c1 (configuration not stated) | 78* | 77* | 80 | 77* | 90 | 81
Cc1ccc(-n2c(SCc3cc(=O)n4ccsc4n3)nnc2-c2cccnc2)c(C)c1 | 118 | 120*[activator] | 109 | 146*[activator] | 108 | 163*[activator]
CCN1C(=O)/C(=C/C=C2/Sc3ccc4ccccc4c3N2CCO)SC1=S | 84 | 83 | 78* | 78* | 81 | 75*
c1ccc(-n2cc(CNCCc3cscn3)c(-c3ccc4c(c3)OCO4)n2)cc1 | 99 | 96 | 98 | 98 | 100 | 95
O=C(N/N=C/c1cccnc1)c1ccc2c(c1)OCCO2 | 97 | 100 | 98 | 100 | 100 | 102
Cc1cc(C)n2nc(SCCOc3ccccc3)nc2n1 | 83 | 88 | 84 | 82 | 93 | 78*
CC(C)CN(CC(C)C)C(=S)Nc1ccc(Cl)cc1 | 95 | 93 | 93 | 92 | 99 | 90
